# According to article PMC12864922, “TDP-43 directly inhibits mRNA accumulation in neurites through modulation of mRNA stability”:
# Over roughly 9,900 sequences, “r (bound/input frequency ratio)” has its median near 0.7; the highest 2% begin near 6.5. The sample as a whole holds a higher share of the highest values than the screen did.
# B1: ENSMUSG00000061578.285|Ksr2 (ssRNA)
# RNA: GGGAGUUCUACAGUCCGACGAUCGCUUCGAUAUCCGCAUGCUAGGAUAUAUCUCUGUGGCCAGGGCUGGACUGAGACUGACCCCCUCCUACUAAGCAUCUUAGAGUUUCUCUUUUCUCUUUAAUUGCAUCAGGACCCCUUUGGUCCAUGUACCCCGGUCUCUGUCACAUGCCUUUGUAUCUUGGAGGAAGUAAGAGAGGAGAGAGCCAGGGAGGGCUGAAGCUCUGGGACCCUGAAGUGUCCCCCGGGAACUGGGACUCACUCAUCUUCUCCUGUUUGUAGCUCAAUGACCCAGUGGGUCACACUCUUGCGGUCGCACUAGUGUGGAAUUCUCGGGUGUCAAGG
# B2: ENSMUSG00000029028.201|Lrrc47 (ssRNA)
# RNA: GGGAGUUCUACAGUCCGACGAUCGCUUCGAUAUCCGCAUGCUAAGCACACAGCUGCCAUCCCUCGAGCCACAGUGCCUGGUCCUAAGGACCCAGCAGCUGCACAGAGGACUUGGUGGCCCCGUGCCUUGCCAUCUGGCUGAGAAGAGAACCAGACCCUCAGCCUUCCCCCUCGACACCUUCUCGUUGGUGACCUCUGACCUUAAAGGACCAUUUCUACCUUCUGUAAAAGAACACCUGUUUGGGGUUGCGUGCGGCUUUCAUCCUAAGGCCGUGCGAGAGCCGUUAGCUGUCAGAACUAGUGACUCUUGCGGUCGCACUAGUGUGGAAUUCUCGGGUGUCAAGG
# B3: ENSMUSG00000028439.16|Fam219a (ssRNA)
# RNA: GGGAGUUCUACAGUCCGACGAUCGCUUCGAUAUCCGCAUGCUAAUUCAGUAGUGGGCGGGGUCGCCGCGGUGCACGGGGCGCUGACCUGGGCCCGGUGGGAUGCAGCAGGAGAGACCCCUACCCUGCUGGUCCACUGGUCCCCAGCCCCGCGCCUCUUAGAGCCGCCAACCUCGUAACAGUCAUUGCUUCCUCCUAUGGUAGGACGUGUACCUCUGUGUGUUCAAGGAGCCGGAGAAACCAAAACCGGGUCUGUCUCCAGCCCCGGGGCUGAGGAGGGGUGGGCACUGUUUGUUCGGUUACUUCUCUUGCGGUCGCACUAGUGUGGAAUUCUCGGGUGUCAAGG
# B4: ENSMUSG00000031028.682|Tub|139:143;183:187;256:260 (ssRNA)
# RNA: GGGAGUUCUACAGUCCGACGAUCGCUUCGAUAUCCGCAUGCUACUAUUUUGGAGUGGUCAGACAUUUUAUUUUUGUUCAAAAUUAUCUGGAGUUUUAGACAAACUUGCAAAACUGUGCUUUUAUUAAGUGACUUUUUGAAUAAACUUUUUGGUAUUCUGAAGCAAAUGUAUUUAUUUAUUGCAUACUGCAAUGACAAACUUGGUAUUUUCCCAUAAUGACAUUAUCAUACUUGUAGAAUUUAGUGUUUGUCUAAGUACAGACAUGUAUCAACACAUUAAACUUGAACUGUUUGACGGCACACACUCUUGCGGUCGCACUAGUGUGGAAUUCUCGGGUGUCAAGG
# B5: ENSMUSG00000090935.52|Synj2bp (ssRNA)
# RNA: GGGAGUUCUACAGUCCGACGAUCGCUUCGAUAUCCGCAUGCUAGUGUCCCUGAGAGUACAGCACAGGUUACCAGUGCAGAAUGGACCUAUAGUACAUCGAGGUGAAGGAGAGCCAAGUGGAGUUCCUGUAGCUAUGGUGCUGCUACCAGUGUUUGCCCUCACCAUGGUAGCAGUUUGGGCCUUCGUGAGAUACCGAAAGCAGCUUUGAAAUGCUUGCUGUCUUCCAGUGUGUCCAAUGAACUCUCUCUCUCACUCACCAUCUCUGACAUCCUCCCAUAUUCUUUCUCCUCCACAUAGCCAAUACUCUUGCGGUCGCACUAGUGUGGAAUUCUCGGGUGUCAAGG
# B6: ENSMUSG00000061578.273|Ksr2 (ssRNA)
# RNA: GGGAGUUCUACAGUCCGACGAUCGCUUCGAUAUCCGCAUGCUAGGCCCUGGGCUCCAGAGUCGCUGAAGACCACUCUCCACAGCAGCUGUAACCCCAUCUAACAAGCCCUGUUCUGGAUAUAUCUCUGUGGCCAGGGCUGGACUGAGACUGACCCCCUCCUACUAAGCAUCUUAGAGUUUCUCUUUUCUCUUUAAUUGCAUCAGGACCCCUUUGGUCCAUGUACCCCGGUCUCUGUCACAUGCCUUUGUAUCUUGGAGGAAGUAAGAGAGGAGAGAGCCAGGGAGGGCUGAAGCUCUGGGACCCUCUUGCGGUCGCACUAGUGUGGAAUUCUCGGGUGUCAAGG
# B7: ENSMUSG00000058297.284|Spock2|1:18;137:142 (ssRNA)
# RNA: GGGAGUUCUACAGUCCGACGAUCGCUUCGAUAUCCGCAUGCUAACACACACACACACACACAGAGAGAGAGAGAGAGAGAGAGAGAGAGAGAGAGAGAAAGAGAGAGAGAAUGAGAGAGAAUGAGAGAGAGAAUACCCGAGGGCCACCCUGAUGCCCAGGAAGAGUGAGGGCAGCCCCCACACACGUGGAAGAGGCUGGGCAGCUAGCUACUGGGGACCUUGUGCUGAGGCUUCCAGGACAAAGCCCCAGUCUGGCUCUCCCCCAGCCUCUCAGGGGCACUGGCUGGUCACAUCCACUGAGUACUCUUGCGGUCGCACUAGUGUGGAAUUCUCGGGUGUCAAGG
# B8: ENSMUSG00000058297.286|Spock2|1:6;125:130 (ssRNA)
# RNA: GGGAGUUCUACAGUCCGACGAUCGCUUCGAUAUCCGCAUGCUAACACACAGAGAGAGAGAGAGAGAGAGAGAGAGAGAGAGAGAGAAAGAGAGAGAGAAUGAGAGAGAAUGAGAGAGAGAAUACCCGAGGGCCACCCUGAUGCCCAGGAAGAGUGAGGGCAGCCCCCACACACGUGGAAGAGGCUGGGCAGCUAGCUACUGGGGACCUUGUGCUGAGGCUUCCAGGACAAAGCCCCAGUCUGGCUCUCCCCCAGCCUCUCAGGGGCACUGGCUGGUCACAUCCACUGAGUAUUGAUCGGUUGGCUCUUGCGGUCGCACUAGUGUGGAAUUCUCGGGUGUCAAGG
# B9: ENSMUSG00000058297.285|Spock2|1:12;131:136 (ssRNA)
# RNA: GGGAGUUCUACAGUCCGACGAUCGCUUCGAUAUCCGCAUGCUAACACACACACACAGAGAGAGAGAGAGAGAGAGAGAGAGAGAGAGAGAGAAAGAGAGAGAGAAUGAGAGAGAAUGAGAGAGAGAAUACCCGAGGGCCACCCUGAUGCCCAGGAAGAGUGAGGGCAGCCCCCACACACGUGGAAGAGGCUGGGCAGCUAGCUACUGGGGACCUUGUGCUGAGGCUUCCAGGACAAAGCCCCAGUCUGGCUCUCCCCCAGCCUCUCAGGGGCACUGGCUGGUCACAUCCACUGAGUAUUGAUCCUCUUGCGGUCGCACUAGUGUGGAAUUCUCGGGUGUCAAGG
# B10: ENSMUSG00000058297.297|Spock2|59:64 (ssRNA)
# RNA: GGGAGUUCUACAGUCCGACGAUCGCUUCGAUAUCCGCAUGCUAUGAGAGAGAGAAUACCCGAGGGCCACCCUGAUGCCCAGGAAGAGUGAGGGCAGCCCCCACACACGUGGAAGAGGCUGGGCAGCUAGCUACUGGGGACCUUGUGCUGAGGCUUCCAGGACAAAGCCCCAGUCUGGCUCUCCCCCAGCCUCUCAGGGGCACUGGCUGGUCACAUCCACUGAGUAUUGAUCGGUUGGACUUUAGGGAAGAGCCUCCUCCUUCCCAUUCCUUUCUGCCACCCUGGAAUGGCCACCUUAAUCGUCCUCUUGCGGUCGCACUAGUGUGGAAUUCUCGGGUGUCAAGG
# B11: ENSMUSG00000028439.112|Fam219a|120:124 (ssRNA)
# RNA: GGGAGUUCUACAGUCCGACGAUCGCUUCGAUAUCCGCAUGCUACAAAGGGAUACUGUCUCUCCAUUAGAUAACUCCUUCCACUGUCUCCCUCCCCCGCUUUCUUACUUUCUGAGGGUUGGGAAGGUAAGAUGGGCCUUAGAGAGAAGCCAGGUUUGGGGAUGCAUACACCUGUUCUCACCGGUCUCUAACCAGUGCAUCUGUCUCUCUGCCUCAUCCCCACACCGCCCUGCCACCCCCAGUCUUCUGUCUAUUGGUUCCAGGCUGGAAGCAAGAGAUAAGGCUGGCCUCCUGUGCCCCAUUGCCUCUUGCGGUCGCACUAGUGUGGAAUUCUCGGGUGUCAAGG
# B12: ENSMUSG00000031028.669|Tub (ssRNA)
# RNA: GGGAGUUCUACAGUCCGACGAUCGCUUCGAUAUCCGCAUGCUAAUUUCUCUAGCUGAGAGCACACUUAGCCAGUUUUCACGCCUAGAACAUAUAUGUCGAUUUGCACAUGAUUGUCUUUUCCUAUUUUGGAGUGGUCAGACAUUUUAUUUUUGUUCAAAAUUAUCUGGAGUUUUAGACAAACUUGCAAAACUGUGCUUUUAUUAAGUGACUUUUUGAAUAAACUUUUUGGUAUUCUGAAGCAAAUGUAUUUAUUUAUUGGUAUGUGCAAUGACAAACUUGGUAUUUUCCCAUAAUGACAUUAUCUCUUGCGGUCGCACUAGUGUGGAAUUCUCGGGUGUCAAGG
# B13: ENSMUSG00000061578.833|Ksr2 (ssRNA)
# RNA: GGGAGUUCUACAGUCCGACGAUCGCUUCGAUAUCCGCAUGCUACUCACAGUUUCAAAGGGCUCAGUCCAUAGCUGCCUGACUCUGUGUUUCUAGGCCUUUCUUGAGGCAAGUGUUCAUCAUGAUAGUGUGAGGGUGAGGAGGAGUUUCUUCAUGGCAAACAGGAAGCAAAGAGCAAUACAGGAAAAGGUCAGGGGUGAGAUGUGUCAUUGCCACUUCCUCCAGCUAGGACCUUUGAGCAUCACAUUGUGAAGCCAUCCAGGGACUUGGGGGUUAGGUCAGAGGUAUCAAUACAUCUCCGGAAACUCUUGCGGUCGCACUAGUGUGGAAUUCUCGGGUGUCAAGG
# Target: TDP-43 (Homo sapiens, UniProt Q13148 1-414)
# Sequence (Q13148 whole entry): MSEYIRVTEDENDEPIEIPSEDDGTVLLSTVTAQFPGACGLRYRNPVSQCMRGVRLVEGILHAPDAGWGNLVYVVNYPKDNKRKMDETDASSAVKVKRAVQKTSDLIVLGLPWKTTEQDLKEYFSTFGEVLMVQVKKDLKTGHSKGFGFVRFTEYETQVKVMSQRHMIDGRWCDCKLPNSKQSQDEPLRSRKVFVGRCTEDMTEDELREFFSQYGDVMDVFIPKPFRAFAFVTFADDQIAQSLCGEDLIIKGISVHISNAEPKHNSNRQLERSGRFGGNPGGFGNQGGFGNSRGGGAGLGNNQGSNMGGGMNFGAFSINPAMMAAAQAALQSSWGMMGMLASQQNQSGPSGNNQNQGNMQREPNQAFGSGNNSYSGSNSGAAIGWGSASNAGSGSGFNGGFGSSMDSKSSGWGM
# Assay: RNA Bind-n-Seq with designed 260-mer pool; 25 mM Tris-HCl, 150 mM KCl, 3 mM MgCl2, BSA (printed 500 mg/mL), 20 units/mL SUPERase IN; pH not stated; 500 nM RNA pool, 1 h, 4 C; TDP-43 5, 50, 500 nM; high values mean tight binding
# Conditions: protein: recombinant; tags: SBP (GST cleaved off with PreScission; pGEX-GST-SBP)
# Outline: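 In 25 mM Tris-HCl, 150 mM KCl, 3 mM MgCl2, BSA and SUPERase IN, 500 nM of an in vitro-transcribed 260-nt 3′ UTR oligo pool was incubated for 1 h at 4 °C with SBP-tagged TDP-43 (5, 50 or 500 nM) captured on streptavidin beads. RNA remaining after washes was biotin-eluted, reverse transcribed, PCR-amplified and sequenced. Binding, R, is the bound-sample abundance of each oligo, normalized to mapped reads, divided by its abundance in input. Each duplicate used a separate, independent protein batch.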
row,Binder,binding signal
1,B1,0.368 R (bound/input frequency ratio)
2,B2,0.156 R (bound/input frequency ratio)
3,B3,0.466 R (bound/input frequency ratio)
4,B4,0.0217 R (bound/input frequency ratio)
5,B5,1.19 R (bound/input frequency ratio)
6,B6,0.384 R (bound/input frequency ratio)
7,B7,8.98 R (bound/input frequency ratio)
8,B8,6.42 R (bound/input frequency ratio)
9,B9,7.3 R (bound/input frequency ratio)
10,B10,6.44 R (bound/input frequency ratio)
11,B11,0.515 R (bound/input frequency ratio)
12,B12,0.0963 R (bound/input frequency ratio)
13,B13,1.23 R (bound/input frequency ratio)
